Test results reported in PubChem BioAssay.
A number with no mark means an inactive call. No rule for the calls is given here.

Target: Pantothenate synthetase (Mycobacterium tuberculosis (strain ATCC 25618 / H37Rv)) (UniProt P9WIL5)
Experiment: Recombinant Mtb pantothenate synthetase (PanC) inhibitors, coupled enzyme, confirmatory (AID 375);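 also: 0% = full reaction with vehicle and 100% = no enzyme background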
Settings: coupled enzyme assay; at 10 µM, active compounds read high

Sequence of Pantothenate synthetase (Mycobacterium tuberculosis (strain ATCC 25618 / H37Rv)) (P9WIL5 whole entry, looked up): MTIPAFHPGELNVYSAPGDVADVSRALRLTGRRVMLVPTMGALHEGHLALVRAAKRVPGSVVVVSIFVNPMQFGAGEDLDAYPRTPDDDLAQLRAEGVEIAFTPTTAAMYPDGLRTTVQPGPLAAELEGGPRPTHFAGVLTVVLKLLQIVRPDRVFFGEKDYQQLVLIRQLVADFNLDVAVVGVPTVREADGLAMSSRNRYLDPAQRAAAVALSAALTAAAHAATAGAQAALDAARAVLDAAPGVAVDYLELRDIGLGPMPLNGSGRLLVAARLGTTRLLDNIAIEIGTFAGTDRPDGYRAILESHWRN

SMILES	inhibition [%]
Cc1ccc(-c2cn3nc(C)c(C)nc3n2)cc1	1
COc1ccc2cnn(-c3ccccc3C)c(=O)c2c1OC	3
C=CCOC(=O)C(C#N)c1nc2ccccc2nc1N1CCN(Cc2ccccc2)CC1 (stereo not given)	2
Cc1ccc(-c2noc(CCC(=O)NC3CCCc4ccccc43)n2)cc1 (stereo not given)	2
Cc1cccc2c1nc(-c1ccccc1)n1cnnc21	0
CCN(C(=O)Cc1c(C(=O)O)[nH]c2ccccc12)c1cc(OC)ccc1OC	0
COc1ccc(S(=O)(=O)N2CCN(S(=O)(=O)c3ccc4c(c3)OCCO4)CC2)cc1C	0
Cc1ccc(NS(=O)(=O)c2cn(C)cn2)cc1	5
Cc1ccc2[nH]c3c(N4CCOCC4)ncnc3c2c1	0
CCOc1nc(-c2ccccc2O)nc2ccccc12	0
O=C(Nc1ccccc1)c1cccc(N2CCCC2=O)c1	6
CCCNC(=O)C1=C(C)C(=O)OC12CCC(C)CC2 (stereo not given)	0
COc1ccc(N(CC(=O)N2c3ccccc3CC2C)S(=O)(=O)c2c(C)noc2C)cc1 (stereo not given)	7
CCOC(=O)c1cc(-c2ccccc2)sc1N	3
COCCN(CCOC)S(=O)(=O)c1ccc(C(=O)Nc2nnc(C3CC3)o2)cc1	0
CS(=O)(=O)N(CC(=O)NC1CC1)c1cccc(F)c1	0
O=C(N1CCN(c2ccccc2F)CC1)C12CC3CC(CC(C3)C1)C2	0
CCCN1CC23C=CC(O2)C(C(=O)O)C3C1=O (stereo not given)	0
CC(C)(C)c1ccc(C(O)CCCN2CCC(C(O)(c3ccccc3)c3ccccc3)CC2)cc1 (stereo not given)	0
COc1cccc(-c2nc(CSCC(=O)N3CCc4ccccc43)c(C)o2)c1	0

SMILES	inhibition [%]
CCN1CCN(c2c(Cl)cccc2NC(=O)c2ccco2)CC1	9
CN1[C@@H](CC(=O)c2ccccc2)CCC[C@H]1C[C@H](O)c1ccccc1	8
CCOC(=O)Nc1c(O)ccc2oc(C)c(-c3ccccc3)c12	0
Cn1nc(-c2ccc(C(=O)NCC3CCCO3)cc2)c2ccccc2c1=O (stereo not given)	4
Cc1ccc2c(c1)NC(=O)C(CC(=O)NC1CCCCC1C)O2 (stereo not given)	11
CN(c1ccccc1C(N)=O)S(=O)(=O)c1ccccc1	10
CCCCOc1ccc(-c2nnc(N)s2)cc1	0
Nc1nc(Nc2cccc3ccccc23)nc(C2CCCC2=O)n1 (stereo not given)	5
O=C(CSc1nc(-c2ccc(F)cc2)cs1)N1CCOCC1	0
CCC1CCCCN1C(=O)Cn1c(C(=O)OC)cc2sc(Cl)cc21 (stereo not given)	0
CCOC(=O)N1CCC(c2cc(=O)n3[nH]c(C)c(-c4ccc(F)cc4)c3n2)CC1	0
CC(C)=CCCC(C)CN(C)CCc1ccccn1 (stereo not given)	0
CCN1CCN(c2ncnc3c2oc2nc(C)c4c(c23)CC(C)(C)OC4)CC1	0
O=c1c2ccccc2cnn1-c1nc2ccccc2s1	0
CN(C1CCCCC1)S(=O)(=O)c1ccc(NC(=O)c2ccco2)cc1	0
CCOC(=O)C1CCN(c2c(Nc3ccc4c(c3)OCCO4)c(=O)c2=O)CC1	0
COC(=O)Nc1sccc1C(=O)Nc1sccc1C(=O)OC	0
NC(=O)CSCc1ccc(Br)cc1	0
COc1cccc(OC)c1OCCCSc1nc(C)cc(=O)[nH]1	0
CCOC(=O)c1[nH]nc(-c2c(O)cc(C)cc2O)c1-c1csc(C)n1	0
